Hits are enriched below; roughly 3.5% of the tested compounds scored in any of these assays.
GPR151 activ – activators of human GPR151, primary screen, cell-based, PathHunter beta-arrestin, luminescence; activation, % at 11.2 µM; AID 1508602, 2020; G-protein coupled receptor 151 (Homo sapiens), Q8TDV0; actives 1% (n = 650,000); PathHunter beta-arrestin GPR151 cells; in the data active = activation above about 4.9%;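 also: 0% = median of compound wells and 100% = cells with positive control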
TEAD-YAP block – TEAD-YAP interaction inhibition, primary screen, TEAD-YAP interaction inhibitor project, luminescence, HEK-TIYL cells; TEAD-Gal4/YAP UAS-luciferase luminescence; inhibition, % at 9.12 µM; actives 1.4% (n = 640,000); AID 1259422, 2018; in the data active = inhibition above about 32%;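 also: 0% = median of test compound wells and 100% = reference inhibitor wells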
FBW7 activator – FBW7 E3 ligase activators, primary screen, biochemical, AlphaScreen, human. F-box/WD repeat-containing protein 7 (Homo sapiens), Q969H0. AlphaScreen FBW7–phospho-cyclin E peptide binding, activator screen. normalized activity (activation), % at 26.1 µM. actives 0.13% (n = 650,000). AID 1259310, 2017; in the data active = normalized activity above about 1.9%;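 also: purified mutant Fbw7 with reduced substrate affinity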
Target sequence (Q969H0 whole entry, looked up): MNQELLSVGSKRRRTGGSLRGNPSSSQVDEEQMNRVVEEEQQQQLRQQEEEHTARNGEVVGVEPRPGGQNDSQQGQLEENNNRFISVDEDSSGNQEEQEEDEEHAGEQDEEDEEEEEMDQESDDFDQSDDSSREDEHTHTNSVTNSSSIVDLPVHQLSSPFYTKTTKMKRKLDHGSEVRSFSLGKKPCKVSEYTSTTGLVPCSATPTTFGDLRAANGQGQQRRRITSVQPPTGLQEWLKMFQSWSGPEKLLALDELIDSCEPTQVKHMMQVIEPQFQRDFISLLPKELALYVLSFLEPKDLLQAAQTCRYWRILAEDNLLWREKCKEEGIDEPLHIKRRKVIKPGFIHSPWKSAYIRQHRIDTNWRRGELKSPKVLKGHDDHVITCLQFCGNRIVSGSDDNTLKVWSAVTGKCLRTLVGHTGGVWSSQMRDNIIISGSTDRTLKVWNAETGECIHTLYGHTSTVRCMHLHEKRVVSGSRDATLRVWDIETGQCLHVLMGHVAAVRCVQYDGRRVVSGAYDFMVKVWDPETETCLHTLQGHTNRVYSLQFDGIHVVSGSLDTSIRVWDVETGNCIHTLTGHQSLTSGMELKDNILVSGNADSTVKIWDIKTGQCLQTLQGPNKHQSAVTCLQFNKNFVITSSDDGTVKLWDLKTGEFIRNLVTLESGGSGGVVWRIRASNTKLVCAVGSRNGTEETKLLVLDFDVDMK
MITF primary – MITF inhibitors, primary screen, biochemical, AlphaScreen, human; AlphaScreen MITF homodimerization, bead proximity signal; AID 1259374, 2018; inhibition, % at 2.6 µM; Microphthalmia-associated transcription factor (Homo sapiens), O75030; actives 0.91% (n = 650,000); in the data active = inhibition above about 50%;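 also: 0% = vehicle wells with protein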
MITF inh conf – MITF inhibitors, retest of hits, confirmation, biochemical, AlphaScreen, triplicate | shares compounds with MITF primary | AlphaScreen MITF homodimerization, biotin/His-MITF beads | inhibition, % at 2.6 µM | actives 16% (n = 4,700) | AID 1259372, 2018;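 active = inhibition above a cutoff derived from the DMSO control wells, cut at about 28% in these data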;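 also: 0% = MITF dimer wells with DMSO only; inhibitors lower the bead chemiluminescence by keeping MITF from dimerizing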
AlphaScreen intf2 – AlphaScreen optical interference compounds, counter-screen for MITF inhibitor project, biochemical, triplicate; shares compounds with MITF primary; LysRS AlphaScreen counterscreen, signal interference; inhibition, % at 2.6 µM; actives 7.6% (n = 4,700);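 active = inhibition above a cutoff derived from the DMSO control wells, cut at about 30% in these data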
An asterisk follows results filed as active; . = no result given.

SMILES	GPR151 activ	TEAD-YAP block	FBW7 activator	MITF primary	MITF inh conf	AlphaScreen intf2
Nc1c(C(=O)NCc2ccccc2)c2nc3ccccc3nc2n1CCN1CCOCC1	1	5	0	17	.	.
CCOC(=O)C1=C(N)c2ccccc2CC12CCCCC2	0	9	0	2	.	.
COc1ccccc1-n1c(/C=C/c2ccc([N+](=O)[O-])cc2)nc2ccccc2c1=O	-1	16	0	-15	.	.
COc1cc(OC)c(OC)cc1CNCCc1ccc(Cl)cc1	1	7	0	32	.	.
CCn1c(C)cc2c(c1=O)C1(C(=O)N(Cc3ccc(F)cc3)c3ccccc31)C(C(=O)OC)=C(N)O2 (stereo unspecified)	0	1	0	-1	.	.
Cc1cccc(OCC(=O)N2CCN(Cc3ccncc3)CC2)c1	0	-8	0	73*	-3	3
Fc1cccc(CN2CCN(Cc3ccccc3Cl)CC2)c1	-1	-9	0	78*	-8	-4
CC(C)(C)N1CC1C(=O)OCc1ccccc1 (stereo unspecified)	0	-3	0	12	.	.
C[C@@H]1C[C@@H]([C@H](O)CC2CC(=O)NC(=O)C2)C(=O)[C@@H](C)C1	-3	98*	0	-9	.	.
CSc1ccc(CN2CCN(Cc3ccc(Cl)cc3)CC2)cc1	2	7	0	80*	11	16
COc1ccccc1OCC#CCN1CCCC(C)C1 (stereo unspecified)	-2	7	0	58*	4	10
COc1cccc(N2CCN(Cc3ccccc3[N+](=O)[O-])CC2)c1	-1	6	0	41	.	.
COc1ccc(OC)c(C2=NCC(=O)Nc3c2oc2ccccc32)c1	1	52*	0	-4	.	.
COc1ccccc1CN1CCN(Cc2ccccc2Br)CC1	-2	-16	0	71*	2	6
O=[N+]([O-])c1ccc(N2CCNCC2)cc1NCCO	0	-25	0	3	.	.
COc1ccc2[nH]c(C)c(CCNCc3cccc(OC)c3OC)c2c1	1	13	0	52*	3	6
COc1ccc(CN2CCN(Cc3cccc(Cl)c3)CC2)cc1	1	6	0	83*	19	14
CCOC(=O)C1C2NC(=S)N(CCOC)C1(C)Oc1c(Br)cc(Br)cc12 (stereo unspecified)	0	4	0	36	.	.
COc1ccccc1/C=C1\CCCc2c(-c3ccccc3)cc(-c3ccccc3)[n+](C)c21	2	95*	0	14	.	.
COc1ccc(CN2CCN(Cc3ccc(Br)cc3)CC2)cc1	0	9	0	85*	-2	14
CN1CCN(Cc2ccc(F)c(F)c2)CC1CCO (stereo unspecified)	-1	7	0	-4	.	.
CCC(C)N1CCN(Cc2ccc(OC)c(OC)c2OC)CC1 (stereo unspecified)	0	4	0	69*	-1	-7
CCC1CN(C)CCC1(O)c1ccccc1 (stereo unspecified)	1	9	0	10	.	.
CCOC(=O)C1C2NC(=S)N(c3ccc(Br)cc3)C1(C)Oc1ccccc12 (stereo unspecified)	-1	24	-1	17	.	.
O=[N+]([O-])c1ccc(CN2CCN(Cc3ccccc3)CC2)cc1	-1	-3	0	57*	3	11
SMILES	GPR151 activ	TEAD-YAP block	FBW7 activator	MITF primary	MITF inh conf	AlphaScreen intf2
CCN1CCN(c2ccc(NC(=S)NC(C)=O)cc2Cl)CC1	-1	43*	0	-11	.	.
O=c1c2ccccc2nc(-c2ccccc2)n1-c1cccc([N+](=O)[O-])c1	-1	7	0	-10	.	.
Cc1c2oc3c(C)ccc(C(=O)N[C@@H]4C(=O)N[C@H](C(C)C)C(=O)N5CCC[C@H]5C(=O)N(C)CC(=O)N(C)[C@@H](C(C)C)C(=O)O[C@@H]4C)c3nc-2c(C(=O)N[C@@H]2C(=O)N[C@H](C(C)C)C(=O)N3CC(=O)C[C@H]3C(=O)N(C)CC(=O)N(C)[C@@H](C(C)C)C(=O)O[C@@H]2C)c(N)c1=O	-1	95*	0	4	.	.
CCN1CCN(Cc2ccccc2Br)CC1	-1	2	0	-6	.	.
CCC(C)N1CCN(C(=O)COc2ccc(C)cc2)CC1 (stereo unspecified)	-1	8	0	54*	10	16
COc1cccc(CNC(C)C(O)c2ccccc2)c1 (stereo unspecified)	0	11	0	5	.	.
CCOc1cc(CN2CCN(c3ccccc3F)CC2)ccc1O	-2	-2	0	30	.	.
COc1ccc(CN2CCN(Cc3ccc(OC)cc3)CC2)cc1	-1	6	0	14	.	.

From PubChem
